High-throughput results (PubChem)
Compounds with a hit are over-represented: about 2.2% of the library has one in this group of screens.
DENV2 CPE rescue: inhibitors of DENV2 cytopathic effect, primary screen, cell-based, plate reader, single concentration. CPE inhibition, % at 9.99 µM. AID 651640, 2012. DENV2-infected cells, cytopathic effect rescue. 350,000 tested, 1.7% active; in the data active means CPE inhibition above about 20%, passing the limit was not always enough; inconclusive means no clear call, values can overlap the other calls; tested in BHK-21 cells;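 further: 0% = median of neutral control wells and 100% = median of positive control wells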
C2C12 statin: suppressors of statin myotoxicity in C2C12 myotubes, primary screen, cell-based, single point, plate reader. C2C12 myotubes + simvastatin, ATP luminescence, 48 h; scaled: DMSO 0, geranylgeraniol control 100. rescue of ATP level, % at 7.49 µM. 330,000 tested, 0.78% active. AID 602340, 2012;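 active means mean ATP rescue above about 67%, or every replicate alone reaching that limit, limit read from the data, passing the limit was not always enough; inconclusive means no clear call, values can overlap the other calls; inactive means mean under the limit and some replicate under it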;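 further: myotubes were challenged with 10 µM simvastatin during compound exposure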
miR122 inh: miR-122 Renilla sensor signal increase in Huh7, primary screen, miR-122 inhibitor project, cell-based, single point, plate reader | Huh7 miR-122 Renilla luciferase sensor, 48 h; neutral wells = 0, positive control = 100 | activation (reporter increase), % at 12.5 µM | 340,000 tested, 0.3% active | AID 602342, 2012;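 active means mean replicate activation score at least 90 and every replicate individually at or above 90; inconclusive means only one of the two criteria met; inactive means neither criterion met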;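 further: higher luciferase means less miR-122 activity so hits act as miR-122 inhibitors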
PvdQ inh: P. aeruginosa PvdQ acylase inhibitors, primary screen, biochemical, fluorescence, plate reader and imaging, single point; PvdQ acylase [Pseudomonas aeruginosa LESB58]; inhibition, % at 10 µM; purified PvdQ acylase; 340,000 tested, 0.063% active; in the data active means inhibition above about 30%, passing the limit was not always enough; inconclusive means no clear call, values can overlap the other calls;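 further: 0% = vehicle neutral wells and 100% = reference inhibitor wells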
PGC1a acetyl inh: inhibitors of PGC1a acetylation signal, primary screen, cell-based, U2OS, AlphaScreen, inhibitor mode; AlphaScreen anti-acetyl-lysine; with virally co-expressed GCN5 acetyltransferase; inhibition, % at 15.6 µM; 350,000 tested, 0.17% active; AID 651687, 2012;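 active means every replicate shows inhibition of at least 40%; inconclusive means mean inhibition at least 40% but some replicate below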;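 further: 0% = neutral control wells and 100% = positive control wells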
The depositor's hits bear a star; ? = inconclusive; . = no result given; ! = not active in a repeat; [ ] = another dose, or the depositor's remark.

SMILES	DENV2 CPE rescue	C2C12 statin	miR122 inh	PvdQ inh	PGC1a acetyl inh
COc1cc(S(=O)(=O)Nc2ncccc2C)c(OC)cc1Cl	.	121*	62	2	5
O=C(CSc1nc2ccccc2c(=O)n1-c1ccccc1Cl)Nc1cccc(S(=O)(=O)N2CCOCC2)c1	63*	.	-2	5	-10
O=C(C[C@@H]1CC[C@@H](NC(=O)Nc2ccc3c(c2)OCO3)[C@@H](CO)O1)NCc1ccc2c(c1)OCO2	29*	0	.	.	2
CC[C@@]12C(=O)N(c3cccc(Cl)c3)C(=O)N1[C@H](c1ccc(Br)cc1)[C@@H]1C(=O)N(C(C)(C)C)C(=O)[C@@H]12	0	-9	-1	3	-17
CC(C)NC(=O)N[C@@H]1CC[C@H](CCNS(=O)(=O)c2ccc(Cl)cc2)O[C@H]1CO	-2	-9	.	.	-7
C[C@H](CO)N1C[C@H](C)[C@@H](CN(C)C(=O)c2cnccn2)Oc2ncc(C#CCC3CCCC3)cc2C1=O	36*	-3	6[16.7 µM]	.	-4
CC(C)CC#Cc1ccc2c(c1)O[C@@H](CN(C)C)[C@H](C)CN([C@@H](C)CO)S2(=O)=O	-1	-33	0[16.7 µM]	.	-68
COC(=O)c1cn(C[C@H](Cc2ccccc2)NC(=O)Nc2ccccc2)nn1	1	.	.	.	.
COC(=O)c1ccc(NC(=O)C2C3C=CC(C3)C2C(=O)O)cc1 (centres undefined)	-8	1	2	-4	-2
COc1ccc(NC(=O)Nc2ccc3c(c2)C(=O)N([C@@H](C)CO)C[C@H](C)[C@H](CN(C)C(=O)Cc2ccccc2)OCCCC[C@H](C)O3)cc1	21*	.	-15[16.7 µM]	.	-7
CC(C)(C)c1ccc(-n2ncc3c2CCCC3NC(=O)CN2CCCCC2=O)cc1 (centres undefined)	-2	-22	.	5	.
Cc1nc(NC(=O)c2cccnc2)ccc1Br	.	-15	-2	0	7
CN1C(=O)c2cc(NC(=O)C3CCC3)ccc2OC[C@H]2O[C@@H](CC(=O)NCCc3ccncc3)CC[C@H]21	21*	.	.	.	.
C[C@@H]1CN([C@@H](C)CO)C(=O)c2cc(NC(=O)Nc3ccc4c(c3)OCO4)ccc2O[C@@H](C)CCCCO[C@@H]1CN(C)S(=O)(=O)c1ccccc1	11	.	14[16.7 µM]	.	1
Cc1ccc(-c2nc(N3CCN(C)CC3)c3ccccc3n2)cc1	25*	6	6	3	-15
COc1ccccc1-c1cn(CC[C@H]2CC[C@H](NC(=O)C3CCC3)[C@H](CO)O2)nn1	35*	-3	10[16.7 µM]	.	-7
C[C@H](CO)N1C[C@H](C)[C@H](CN(C)C(=O)C2CC2)OCc2cnnn2CCCC1=O	113*!	8	6	.	-2
COc1cccc(N)c1	171*	.	.	.	.
CCOc1cc(CNn2nnnc2N)ccc1OCC(=O)NC(C)(C)C	.	83*	7	7	-1
CO[C@H]1CN(C)C(=O)c2ccc(NC(=O)c3ccccc3)cc2OC[C@H](C)NC[C@@H]1C	39*	.	.	.	-1
COC(=O)c1ccccc1COn1c(=O)c(C)[n+]([O-])c2ccccc21	.	105*	1	-17	-8
COc1ccc(S(=O)(=O)Nc2ccc3c(c2)CC(=O)N([C@@H](C)CO)C[C@@H](C)[C@@H](CN(C)S(=O)(=O)c2c(C)noc2C)O3)cc1	-7	-35	29[16.7 µM]	.	-7
Cc1ccc(S(=O)(=O)N(C)C[C@H]2Oc3ncc(C#CC4(O)CCCC4)cc3C(=O)N([C@@H](C)CO)C[C@@H]2C)cc1	9	-37	-4[16.7 µM]	.	2
COc1ccccc1OCCCCN1CCCCC1	1	4	2	-3	-3
COc1ccc(NC(=O)N(C)C[C@@H]2Oc3ccc(NS(=O)(=O)c4ccccc4)cc3CC(=O)N([C@H](C)CO)C[C@@H]2C)cc1	39*	4	9[16.7 µM]	.	3
SMILES	DENV2 CPE rescue	C2C12 statin	miR122 inh	PvdQ inh	PGC1a acetyl inh
C[C@@H]1CN([C@H](C)CO)C(=O)CCCn2cc(nn2)CO[C@H]1CN(C)Cc1ccc2c(c1)OCCN2C	0	-3	2[16.7 µM]	.	-3
CN1C(=O)c2cc(NC(=O)Nc3cccc(Cl)c3)ccc2OC[C@@H]2O[C@@H](CC(=O)NCCc3ccncc3)CC[C@H]21	-14	-11	25[16.7 µM]	.	-3
CN(C)C(=O)[C@H]1[C@H](CO)[C@H]2Cn3c(ccc(-c4cncnc4)c3=O)[C@H]2N1Cc1cc(F)ccc1F	18	-36	.	.	.
CCc1cccc(NS(=O)(=O)c2ccc3c(c2)N(C)CCO3)c1	-2	-2	172*	-15	-5
Clc1ccc2[nH]cc(-c3nnnn3-c3ccc4ccccc4c3)c2c1	.	.	212*	0	.
Nc1cc2nsnc2cc1Br	.	-125	-18	-8	60*
CC(C(=O)NCc1ccccc1)N1C(=O)CN(C)C(=O)c2ccccc21 (centres undefined)	.	89*	-6	3	-1
Cc1c(CCC(=O)NCCCN2CCCC2=O)c(=O)oc2cc(O)ccc12	67*	8	-8	-5	-4
Cc1ccc(S(=O)(=O)N[C@H]2CC[C@H](CC(=O)NCc3ccncn3)O[C@H]2CO)cc1	2	-6	.	.	-5
CC1=Nc2ccccc2N=C(NC(=O)CN2CCN(c3ccccc3)CC2)C1c1ccccc1 (centres undefined)	0	.	.	-11	86*
CC(C)CC#Cc1ccc2c(c1)O[C@@H](CN(C)Cc1ccc(F)cc1)[C@@H](C)CN([C@H](C)CO)S2(=O)=O	45*	6	-5[16.7 µM]	.	-20
O=C(c1cccc(Cl)c1)c1nn(-c2ccccc2)c(=O)cc1C(F)(F)F	.	105*	-9	-18	-50
CN1CCCC1c1cccnc1 (centres undefined)	117*	8	1	0	-3
C[C@@H]1CN([C@H](C)CO)C(=O)Cc2cc(NS(=O)(=O)c3cccs3)ccc2O[C@H]1CN(C)S(=O)(=O)c1ccc(F)cc1	24*	-6	-6[16.7 µM]	.	3
CC(C)CC#Cc1cnc2c(c1)C(=O)N([C@H](C)CO)C[C@@H](C)[C@@H](CN(C)C(=O)c1ccc(F)cc1)O2	21*	13	-3[16.7 µM]	.	30
C[C@@H]1CN([C@H](C)CO)C(=O)c2cc(NC(=O)CCCCCC(=O)Nc3ccccc3N)ccc2O[C@H]1CN(C)S(=O)(=O)c1cccs1	5	.	.	.	3
COc1ccc(NS(=O)(=O)c2ccc3c(c2)OCCO3)cc1OC	-1	-13	28	-17	21
O=C(NCc1ccccc1)[C@H]1CCCN1C(=O)[C@H]1CCCN1C(=O)c1ccccc1	10	.	.	.	.
